This is an account of results in PubChem BioAssay (NCATS).

Results filed as inconclusive are left out. Calls of active or inactive are those of the source. Unless noted, the call rests on the fitted dose curve; in most records, active means well fitted curve in the direction sought with a large enough effect; inconclusive means small, poorly fitted or top-dose-only effect, or another doubt; inactive means no such curve, though single readings can be large; an effect the other way counts as inactive or inconclusive.

Assay [1] addresses Glucocorticoid receptor (Homo sapiens) (UniProt P04150). Description: GR-GFP Redistribution (AID 450;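 active means compounds whose dose series gives a full or clear partial fitted curve of increased nuclear translocation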; further: potency means the concentration at half of the fitted maximal effect). Conditions: U2OS GR-GFP nuclear translocation, laser cytometry, 2 h.
Assay [2] deals with Mitogen-activated protein kinase 10 (Mus musculus) (UniProt Q61831). Put plainly: JNK3 AlphaScreen Assay (AID 530; active means well fitted curve in either direction with a large enough effect, not every such curve was filed as active;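 further: kinase came from lysate of stimulated human HepG2 cells; signal reports phosphorylation of biotinylated GST-cJun 1-79 at Ser73 with 10 µM ATP; on the % scale 0 is the no-effect control and ±100 the full control effect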). In short, it runs like this:
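JNK3 came from HepG2 lysates pre-activated with IL-1beta and TNF-alpha and phosphorylated biotinylated GST-cJun (1-79) at 10 uM ATP, pH 7.6, room temperature. Compounds were titrated. AlphaScreen signal used anti-phospho-cJun (Ser73) antibody.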

The target of assay [3] is Cytochrome P450 2D6 (Homo sapiens) (UniProt P10635). Description: qHTS Assay for Inhibitors and Substrates of Cytochrome P450 2D6 (AID 891). Further: potency means the concentration at half of the fitted maximal effect; nearly all actives have a fitted effect of over 60% in size. The method, boiled down:
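Human CYP2D6 (5 nM) with 30 uM Luciferin-ME EGE (at Km) in 100 mM KPO4, compound preincubated 10 min, then NADPH regeneration system for 60 min at room temperature. Luciferin read by luminescence; normalized to 1.43 uM quinidine.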
Background: qHTS replaces the single test concentration by a dilution series.

Assay [4] deals with Cytochrome P450 2C19 (Homo sapiens) (UniProt P33261). Put plainly: qHTS Assay for Inhibitors and Substrates of Cytochrome P450 2C19 (AID 899). Further: potency means the concentration at half of the fitted maximal effect; nearly all actives have a fitted effect of over 60% in size. In short, it runs like this:
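NADPH-dependent conversion of Luciferin-H EGE (10uM, at KM) by 5nM enzyme in 50mM KPO4, 60 min at 37C following 10 min compound preincubation. Stopped with luciferin detection buffer; luminescence read after 20 min.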

A short description of assay [5]: qHTS Assay for Lipid Storage Modulators (AID 1519; calls by dose curve; on activity change, negative = inhibition: on the % scale 0 is the no-effect control and ±100 the full control effect). The settings on record: Drosophila S3 cells, BODIPY lipid droplet/cell ratio, laser cytometry, cells loaded with oleic acid. In short, it runs like this: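 Cells seeded at 5,000 per well were treated with compounds over a concentration series and loaded with oleic acid (400 uM, as added). Lipid droplet fluorescence (488 nm excitation, 500-530 nm channel) was read by laser-scanning cytometry and normalized to 20 uM Triacsin C.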

Assay [6] deals with DNA dC->dU-editing enzyme APOBEC-3G (Homo sapiens) (UniProt Q9HC16). Put plainly: qHTS for inhibitors of Vif-A3G interactions: Validation (AID 588379). Further: 0% is about no effect. In short, it runs like this:
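HeLa cells stably expressing Vif and A3G-eYFP, 700 cells/well, incubated overnight at 37 deg C, then exposed to compound overnight at 37 deg C. Inhibition of Vif-mediated degradation read as increased yellow fluorescence (Ex 488/Em 500-530) by laser-scanning cytometry.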

In assay [7] the test system is Zika virus NS2B-NS3 protease. Description: Primary screen GU AMC qHTS for Zika virus inhibitors (AID 1347154).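 Further: 0% = no-inhibitor control and -100% = no-enzyme control; nearly all actives have a fitted effect of over 70% in size.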 In short, it runs like this: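 Unlinked Zika NS2B hydrophilic domain/NS3 protease domain noncovalent complex (25 nM final) in 10 mM Tris-HCl pH 8.0, 0.01% Tween 20, with AMC peptide substrate. Fluorescence (ex 340, em 450 nm) change over 15 min, room temperature; percent inhibition fitted to 4-parameter Hill equation.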

A short description of assay [8]: Counterscreen qHTS for small molecule stabilizers of the endoplasmic reticulum resident proteome: GLuc-NoTag assay (AID 1508627).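 Further: SH-SY5Y cells given compound then 100 nM thapsigargin to empty ER calcium; 0% = thapsigargin alone and -100% = DMSO vehicle control.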 The method, boiled down:
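SH-SY5Y cells stably expressing constitutively secreted GLuc (no SERCaMP tag) were pre-incubated 5 h, treated with compound for 19 h, then 100 nM thapsigargin for 4 h at 37C; medium GLuc read by coelenterazine luminescence.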
(The purpose of a counterscreen is to sort out artefacts and off-target activity.)

Assay [9] can be described thus: Cell Viability qHTS for small molecule stabilizers of the endoplasmic reticulum resident proteome (AID 1508629).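 Further: human SH-SY5Y neuroblastoma cells carrying the GLuc-SERCaMP reporter; compound exposure about 46 h in total before the viability read; on the % scale 0 is the no-effect control and ±100 the full control effect.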 The settings on record: cell viability counter-screen, 100 nM thapsigargin for final 4 h.

Glucocorticoid receptor (Homo sapiens), sequence (P04150 whole entry, looked up): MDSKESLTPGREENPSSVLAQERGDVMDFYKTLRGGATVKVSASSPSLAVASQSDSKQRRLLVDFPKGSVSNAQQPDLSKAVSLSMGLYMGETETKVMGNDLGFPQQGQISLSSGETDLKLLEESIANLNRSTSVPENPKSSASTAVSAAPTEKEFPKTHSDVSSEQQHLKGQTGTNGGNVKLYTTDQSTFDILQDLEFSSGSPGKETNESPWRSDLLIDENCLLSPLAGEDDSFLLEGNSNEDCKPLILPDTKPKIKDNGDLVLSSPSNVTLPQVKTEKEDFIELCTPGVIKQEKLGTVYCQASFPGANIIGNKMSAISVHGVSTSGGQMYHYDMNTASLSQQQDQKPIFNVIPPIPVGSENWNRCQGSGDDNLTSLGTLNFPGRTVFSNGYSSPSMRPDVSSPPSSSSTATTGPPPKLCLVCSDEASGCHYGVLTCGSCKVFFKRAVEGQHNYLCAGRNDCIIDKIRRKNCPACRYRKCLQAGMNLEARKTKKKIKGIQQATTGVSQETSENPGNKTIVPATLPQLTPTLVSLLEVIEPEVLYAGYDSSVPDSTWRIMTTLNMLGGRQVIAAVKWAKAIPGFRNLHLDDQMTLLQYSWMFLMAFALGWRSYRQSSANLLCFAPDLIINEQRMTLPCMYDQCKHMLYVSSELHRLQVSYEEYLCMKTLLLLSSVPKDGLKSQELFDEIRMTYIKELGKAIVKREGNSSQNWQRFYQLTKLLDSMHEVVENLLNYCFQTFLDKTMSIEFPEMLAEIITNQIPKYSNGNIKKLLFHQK
DNA dC->dU-editing enzyme APOBEC-3G (Homo sapiens), sequence (Q9HC16 whole entry, looked up): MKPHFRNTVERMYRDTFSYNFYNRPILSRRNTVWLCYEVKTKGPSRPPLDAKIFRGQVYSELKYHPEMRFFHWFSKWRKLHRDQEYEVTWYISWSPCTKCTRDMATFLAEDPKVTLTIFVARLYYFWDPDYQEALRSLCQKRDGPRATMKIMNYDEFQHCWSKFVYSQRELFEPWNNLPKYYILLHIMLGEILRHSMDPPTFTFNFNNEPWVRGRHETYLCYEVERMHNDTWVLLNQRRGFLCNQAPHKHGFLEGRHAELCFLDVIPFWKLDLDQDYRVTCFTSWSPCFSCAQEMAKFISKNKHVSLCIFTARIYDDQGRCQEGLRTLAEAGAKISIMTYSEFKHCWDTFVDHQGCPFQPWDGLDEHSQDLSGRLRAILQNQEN
Cytochrome P450 2C19 (Homo sapiens), sequence (P33261 whole entry, looked up): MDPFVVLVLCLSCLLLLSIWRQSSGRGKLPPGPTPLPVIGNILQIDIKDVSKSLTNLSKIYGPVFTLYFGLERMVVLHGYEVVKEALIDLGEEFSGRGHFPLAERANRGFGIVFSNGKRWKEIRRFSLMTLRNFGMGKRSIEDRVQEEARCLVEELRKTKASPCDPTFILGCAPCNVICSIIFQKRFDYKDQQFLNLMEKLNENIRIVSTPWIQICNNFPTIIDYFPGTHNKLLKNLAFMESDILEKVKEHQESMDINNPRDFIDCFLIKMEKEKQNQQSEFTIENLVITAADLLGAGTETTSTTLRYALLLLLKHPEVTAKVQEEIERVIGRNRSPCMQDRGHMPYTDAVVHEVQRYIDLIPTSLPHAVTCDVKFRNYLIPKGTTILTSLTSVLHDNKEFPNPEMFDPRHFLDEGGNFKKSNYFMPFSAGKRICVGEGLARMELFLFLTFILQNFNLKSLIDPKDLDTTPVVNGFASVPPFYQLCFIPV
Cytochrome P450 2D6 (Homo sapiens), sequence (P10635 whole entry, looked up): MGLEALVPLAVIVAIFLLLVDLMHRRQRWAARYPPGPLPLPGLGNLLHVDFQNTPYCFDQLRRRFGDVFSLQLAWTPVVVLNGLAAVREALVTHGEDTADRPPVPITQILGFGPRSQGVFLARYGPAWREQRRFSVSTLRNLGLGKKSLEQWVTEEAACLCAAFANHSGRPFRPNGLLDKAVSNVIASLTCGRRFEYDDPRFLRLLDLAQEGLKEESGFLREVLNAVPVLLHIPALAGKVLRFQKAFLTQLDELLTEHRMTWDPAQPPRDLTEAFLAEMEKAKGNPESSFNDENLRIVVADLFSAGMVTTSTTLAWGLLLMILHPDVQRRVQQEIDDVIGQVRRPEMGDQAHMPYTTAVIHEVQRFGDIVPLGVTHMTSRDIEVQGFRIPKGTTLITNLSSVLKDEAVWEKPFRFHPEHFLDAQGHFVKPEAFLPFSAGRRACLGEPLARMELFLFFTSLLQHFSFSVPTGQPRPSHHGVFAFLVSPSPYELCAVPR

For `CC[C@H](Oc1ccc(Cl)cc1)C(=O)OC1C[C@H]2CC[C@@H](C1)N2C` (stereo partly specified), the figures for the Potency in assay [1], in assay [3] and in [4] were > 46000 nM (inactive), 6.3 nM (active) and 15.8 nM (active), respectively. In addition, in assay [2], the compound was classed as inactive. Further, the activity change, negative = inhibition in assay [5] (at 57.5 µM (top of the series)) was -0.561% (inactive). Also, the max response in [5] (measured here: cell count channel max response) was 16.1%; in assay [5] (measured here: lipid channel max response), 28.8%; in assay [9] it was 3.6% (inactive). In addition, the Potency entry in assay [6], in assay [7] and in assay [8] was “inactive” throughout.
